The campaign covered roughly 65,000 compounds. About 2,100 (3.2%) showed an effect of 50% or more. The median lay at about -52%. The entries come from a sample that favours strong results as a whole.

For the assay, the system named is Plasmodium falciparum. As to the kind of experiment: Screen against P. falciparum Asexual Blood Stage (ABS), at 5uM. Type of assay: functional, Dd2. The settings on record: tested at 5 uM.
Regarding `COCCN1CCC2(CC1)C(=O)Nc1ccc(C(=O)NC(C)C)cc12`, the INHIBITION is reported as -102%.

As for `CCC(CC)(CN)NC(C)c1ccccc1` (stereo not given), the INHIBITION came out at 83.4%.

With `CN(Cc1ccon1)c1nc(-c2ccccn2)nc2c1CCNCC2`, the INHIBITION is reported as 76.3%.

For the compound `O=C(c1ccccc1-n1cnnn1)N1CCC2(CC1)OCCO2`, the INHIBITION is reported as -76.9%.

In the case of `CCN1C[C@@H]2[C@@H](OC)CCN(C(=O)Cc3ccsc3)[C@@H]2C1`, the INHIBITION amounted to 60%.

For `Cc1nc(Nc2ccc(Cl)cn2)sc1C(=O)NCCCN1CCCCC1`, the INHIBITION is 81.4%.

As for `CCN1CCN(C[C@@H]2CN(c3ncc(Cl)cc3F)C[C@@H]2CO)CC1`, the INHIBITION is 92.2%.

Take `c1cnc(N2C[C@H]3CC[C@@H](C2)N(Cc2ccsc2)C3)nc1`: the INHIBITION amounted to -21%.

Regarding `CCS(=O)(=O)c1nnc([C@@H](N)Cc2ccccc2)o1`, the INHIBITION is -131%.

Regarding `CC(=O)N1C[C@H]2CNC[C@@]2(C(=O)NCCNc2ccncc2C)C1`, the INHIBITION is given as -37%.

Regarding `Cc1nc(CN2CCCC(CCc3ccc(F)c(F)c3)C2)c[nH]1` (stereo not given), the INHIBITION is given as 81.9%.

For the compound `CN(C)C(=O)CN1CCCC12CCCN(c1ncc(F)cn1)C2` (stereo not given), the INHIBITION is given as -30.5%.

For the compound `Cc1noc(C)c1CN1C[C@H](OCC(=O)N(C)C)[C@H]2OCCC[C@H]21`, the INHIBITION is given as -72.7%.

In the case of `Cn1ncc(NCc2cccc(OCC(F)(F)F)c2)c(Cl)c1=O`, the INHIBITION is -44.7%.

Regarding `CCC(NCc1cccc(Cl)c1)c1ccccc1OCC(=O)NC` (stereo not given), the INHIBITION is 82.8%.

With `CCCc1nc2c(c(C)c(C)n2CCN(C)C)c(N)c1CC`, the INHIBITION turned out to be 89.9%.

`CCOCCN1C[C@H](C(=O)Nc2cccnc2)[C@@H]2CCO[C@@H]2C1`: the INHIBITION is recorded as -9.46%.

Take `CCN(C)c1ncc2c(c1C(=O)O)CCN(C1CCOC1)C2` (stereo not given): the INHIBITION is -4.54%.

Regarding `COCCN1C[C@H]2[C@@H](C1)N(C(=O)COc1ccccc1)CC[C@H]2OC`, the INHIBITION was -98.8%.

For `CCc1nc(N)nc(N2CCCC3(CCN(C)CC3)CC2)c1C`, the INHIBITION turned out to be 76.1%.

Regarding `Cc1ccnc(NC(=O)c2[nH]nc(C(C)C)c2Br)c1`, the INHIBITION is on record as 73.7%.

Regarding `O=C(Cc1ccc(F)cc1)N1C[C@H]2CCN[C@H]2C1`, the INHIBITION is on record as 7.59%.

In the case of `O=C(NCC1CCC2(CCNCC2)O1)C1CC1` (stereo not given), the INHIBITION is 47.7%.

As for `Cc1ccc(O[C@@H]2C[C@H]3CN(C(=O)Cc4ccccn4)CCN3C2)cc1`, the INHIBITION is reported as -77.2%.

Turning to `O=C(Cc1ccccc1Cl)N1CCN(CC(O)COCCO)CC1` (stereo not given), the INHIBITION was found to be 58%.

Consider `Cc1cccc(CN2CC[C@@H]3[C@@H]2CCN3C(=O)c2ccno2)n1`, for which the INHIBITION is on record as -100%.

In the case of `Cc1nn(C)c(Oc2ccc(Cl)cc2)c1CN1CCC(CN)C1` (stereo not given), the INHIBITION is reported as 92.8%.

On to `O=S(=O)(c1cccc(Cl)c1)N1C[C@@H]2CCN[C@@H]2C1`, for which the INHIBITION stood at 88.1%.

Consider `CN1C(Cn2cccn2)C[C@@H]2CN(Cc3cccnc3)CC[C@@H]21` (stereo not given in full), for which the INHIBITION is listed as 11.2%.

Turning to `Cc1noc(C)c1CN1CCO[C@H]2CN(CC3CC3)C[C@H]21`, the INHIBITION is 26.3%.

`N#Cc1cccnc1NCCNC(=O)N1CCN2CCCCC2C1` (stereo not given): the INHIBITION is -90.5%.

On to `CCCN1CC2(CCN(c3ncc(F)cn3)CC2)CC1C(=O)O` (stereo not given), for which the INHIBITION is -31.5%.

With `COC(=O)NCC(=O)NCC(C)(C)c1cccc(Br)c1`, the INHIBITION was 84.6%.

Take `COCCN1C[C@H]2CCC[C@@H](CNc3ncccn3)[C@H]2C1`: the INHIBITION worked out at 23.6%.

Regarding `O=C1N(c2ccsc2)CCC12CCCN(Cc1ccccn1)C2` (stereo not given), the INHIBITION was -30.2%.

For the compound `CCN(CC)CCNS(=O)(=O)c1cccc(CSC)c1`, the INHIBITION was 83.4%.

For the compound `COCCn1cncc1CN1CCC(C(C)=O)(c2ccccc2)CC1`, the INHIBITION came out at -20.6%.

Consider `Cc1c(C(C)NCC2CCCC2)cnn1-c1ccc(F)cc1F` (stereo not given), for which the INHIBITION is on record as 71.9%.

Take `CNC(=O)[C@H]1C[C@@H]2CN(C(=O)c3ccc(C)nc3)C[C@@H]2N1C`: the INHIBITION is recorded as -35.1%.

With `COCCn1cc(NC(=O)NC(C)Cc2c(F)cccc2F)cn1` (stereo not given), the INHIBITION is reported as -151%.

`CC[C@H]1CN2CC[C@H]1C[C@@H]2CNC(=O)Nc1cc(OC)cc(OC)c1`: the INHIBITION is 63.8%.

Take `O=C(NC1CC1)C1CCN(c2cccc(C(F)(F)F)n2)CC1`: the INHIBITION was found to be 79.4%.

`FC(F)(F)c1cc(-c2cccs2)nc(N2CCN3CCCC3C2)n1` (stereo not given): the INHIBITION was -47.6%.

With `CN1CCc2c(C#N)c(NCCc3ccccc3)n3cnnc3c2C1`, the INHIBITION was 70.9%.

For the compound `Cc1c(CC(=O)N2CCN(C(C)C)CC2)nnn1-c1ccccc1`, the INHIBITION amounted to -40.6%.

On to `CC(C)=CCN1C[C@@H]2CC[C@H]1CN(Cc1cc(=O)[nH]c(=O)[nH]1)C2`, for which the INHIBITION was 4.88%.

On to `CN1[C@H](Cn2cccn2)C[C@@H]2CN(Cc3cccs3)CC[C@@H]21`, for which the INHIBITION amounted to 75.8%.

Take `O=C(c1ccco1)N1CCO[C@@H]2CNCC[C@@H]2C1`: the INHIBITION is given as -138%.

On to `Cc1cnc(N2CCc3c(cnc(C)c3C(=O)O)C2)nc1`, for which the INHIBITION is -89.7%.

In the case of `Cc1noc(C)c1CN1C[C@@H]2CCCO[C@@H]2[C@H](NS(C)(=O)=O)C1`, the INHIBITION is on record as -59.8%.

In the case of `Cc1ccc(N2C[C@@H]3CN(Cc4ccsc4)CCO[C@@H]3C2)nn1`, the INHIBITION was -56.6%.

`O=C(NCCOc1cccc(Cl)c1Cl)N1CCC2(CC1)OCCO2`: the INHIBITION was -68.2%.

For the compound `CC[C@@H]1N(Cc2ccncc2)CCC[C@]12CCC(=O)N2CCOC`, the INHIBITION is on record as -38%.

In the case of `CN(Cc1cncnc1)[C@H]1CN(CC2CC2)[C@@H]2CCCO[C@@H]21`, the INHIBITION is listed as 4.52%.

As for `O=C1NCC[C@]12CN(Cc1cccnc1)C[C@H]2c1ccccc1`, the INHIBITION worked out at -11.5%.

For `CC[C@H]1CN2CC[C@H]1C[C@@H]2CNC(=O)Nc1ccccc1`, the INHIBITION is on record as -65.9%.

Turning to `O=C(C1CCC1)N1CCC2(CCNCC2)C1`, the INHIBITION is recorded as -39.1%.

On to `CN1CC=C(c2noc(CCC(=O)N3CCc4ccccc43)n2)CC1`, for which the INHIBITION is -88.8%.

With `c1cc(CN2CCO[C@@H]3CNC[C@@H]32)cs1`, the INHIBITION was -38.5%.

With `C[C@@H]1CN(C2CCOC2)C[C@]12CCN(c1cccnc1)C2=O` (stereo not given in full), the INHIBITION is given as -78.9%.

Consider `CCN1C(=O)C2(CCCCC2)NC12CCSCC2`, for which the INHIBITION was -40%.

For `Cc1cccnc1CC(C)NC1Cc2ccccc2C1` (stereo not given), the INHIBITION is listed as 89.2%.

On to `Cc1nc(=O)c(CC(=O)N2C[C@H]3CC[C@@H](C2)N(CC2CCC2)C3)c[nH]1`, for which the INHIBITION is reported as -30%.

`O=S(=O)(C1CC1)N1CCC2(CC1)CN(Cc1ccccn1)CCO2`: the INHIBITION is -110%.

In the case of `CN(CCO)C[C@@H]1CN(Cc2ccccc2-c2ccccc2)C[C@@H]1CO`, the INHIBITION is listed as 87.6%.

`Cc1cccc(CN2CCC(NCC3CNc4cc(C)nn4C3)CC2)c1` (stereo not given): the INHIBITION came to 86.5%.

Regarding `O=C1N(Cc2ccc(Cl)cc2)CCC12CCCNC2` (stereo not given), the INHIBITION is 85.4%.

As to `COc1cccc(CCNCc2c(C)nn(C)c2N(C)C)c1`, the INHIBITION stood at 49%.

As for `Cc1ccc2c(c1)C1(CCNCC1)CC2NC1CC1` (stereo not given), the INHIBITION is reported as 74.6%.

`O[C@]12CCNC[C@H]1CN(c1ccnc3ccccc13)CC2`: the INHIBITION is 92%.

Source of the values: ChEMBL document CHEMBL4513216, “Probing the Open Global Health Chemical Diversity Library for Multistage-Active Starting Points for Next-Generation Antimalarials” (ACS Infect Dis, 2020).
